PubChem BioAssay (NCI)
The panel holds about 83,000 compounds, 20% with a hit somewhere; the sample as a whole holds those more often.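 How to read the values: 0–100, growth inhibition (40 = 60% inhibited); 0, no net growth; -100 to 0, cell death (-40 = 40% of starting cells died; -100 = all dead).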 Unmarked numbers belong to inactive results. Active and inactive are the calls of the source. How the source made its calls: active means growth percent below 10; inactive means the rest.

Experiments:
Assay in all cases: NCI-60 one-dose screen, 48 h (100 = growth as untreated, 0 = no growth, -100 = all killed)
Conditions in all cases: 10 µM unless noted
[1] = tested on: DU-145 prostate
[2] = tested on: K-562 leukemia
[3] = tested on: MALME-3M melanoma
[4] = tested on: MDA-MB-231 breast
[5] = tested on: SF-268 CNS
[6] = tested on: SF-295 CNS
[7] = tested on: SF-539 CNS
[8] = tested on: UACC-257 melanoma
[9] = tested on: M14 melanoma

Structure (SMILES)	growth [1]	growth [2]	growth [3]	growth [4]	growth [5]	growth [6]	growth [7]	growth [8]	growth [9]
C(=N\Nc1ncc(-c2cc3cc4c(cc3o2)OCO4)s1)/c1c[nH]c2ccccc12	-41.3% (active)	4.08% (active)	-45.6% (active)	-27% (active)	-34.6% (active)	-41.1% (active)	-80% (active)	3.52% (active)	16.6%
O=C1c2cccnc2C(=O)c2nc3cc(N4CCN(C5CC5)CC4)ccc3nc21	-75.9% (active)	0.866% (active)	-100% (active)	15.1%	12.5%	-88.9% (active)	-99.4% (active)	-84.5% (active)	-91.2% (active)
Fc1ccc(C2CC(c3cccc(Nc4ccncc4)c3)=NN2c2ccc(Cl)cc2)cc1 (stereo not given)	52%	1.22% (active)	33.1%	60.7%	77.9%	66.5%	84.1%	80.8%	101%
CC(N)C(=O)NNc1n[nH]c(=S)n1N (stereo not given)	109%	107%	94%	105%	94.2%	94.7%	100%	98.8%	95.2%
Cc1ccccc1-c1cc(Cc2ccc(F)cc2)c(=O)[nH]n1	130%	84.8%	88%	109%	94.6%	123%	94.2%	137%	118%
CS(=O)(=O)Nc1cc(-c2ccc3ncnc(Nc4ccc5[nH]ncc5c4)c3c2)cnc1Cl	82.4%	90.1%	60.9%	79.5%	53.8%	88%	67.7%	35.4%	80.8%
COc1cc(Nc2cc(O)c3c(=O)cc(-c4ccccc4)oc3c2)cc(OC)c1	20%	13.1%	73.6%	15.9%	48.2%	33.5%	-35.2% (active)	77.9%	28.4%
CCN(CC)CCCC(Nc1c2ccc(Cl)cc2nc2ccc(OC)cc12)c1ccc(Cl)cc1 (stereo not given)	23.8%	-58.2% (active)	-82.3% (active)	-59.1% (active)	14.2%	-85.7% (active)	-90.9% (active)	-86.7% (active)	-89% (active)
CC(C)(O)C1CCCN1C(=O)c1ccccc1I (stereo not given)	111%	83.5%	109%	84%	91.5%	84.4%	105%	104%	95.1%
Cc1[nH]n(C(=O)c2ccncc2)c(=O)c1N=Nc1ccc(F)c(Cl)c1	139%	21.4%	104%	100%	94.2%	91.1%	97%	11.7%	99.8%
Cc1c2c(cc[n+]1Cc1ccccc1)c1ccc(OCc3ccccc3)cc1n2Cc1ccccc1	-33.6% (active)	-25% (active)	-73.6% (active)	-85.1% (active)	-90.4% (active)	-69.2% (active)	-5.52% (active)	-0.651% (active)	-87.9% (active)
COc1cc(-c2cc(=O)oc3cc(O)ccc23)c(OC)c2c1OCO2	101%	90.3%	88.7%	93.7%	92.4%	92%	92.1%	101%	96.5%
CN1CCN(CCCNc2nccc(-c3c(-c4ccc(F)c(O)c4)nc4sccn34)n2)S1(=O)=O	97.7%	66%	-10.4% (active)	70.8%	104%	101%	113%	33.8%	20%
CC(=O)c1c(C)[nH]c(-c2nc3ccc(N4CCN(C)CC4)cc3[nH]2)c1-c1ccccc1	59.7%	24.7%	23.7%	32%	53.6%	38.1%	24.9%	48.4%	94.7%
Cn1c(=O)c2[nH]c(CCCc3nc4c([nH]3)c(=O)n(C)c(=O)n4C)nc2n(C)c1=O	118%	105%	108%	113%	104%	111%	98.9%	114%	111%
CC(=O)N1N=C(c2cccc(Nc3ccncc3)c2)CC1c1ccccc1 (stereo not given)	99.5%	11.8%	76.7%	83.9%	91%	87.5%	80.9%	92.6%	-76.2% (active)
COc1cc(NCCCN(CC(C)C)C2CCCC2)c2ncccc2c1	83.4%	39.2%	92.1%	74.8%	87.5%	87.4%	88.8%	89.4%	85.7%
O=C1c2ccccc2C(=O)c2c(NCCN=Cc3ccccc3O)cccc21	-26% (active)	41.6%	80.2%	66.3%	51.2%	2.48% (active)	62%	-14.3% (active)	35.6%
O=C(CNCCO)Nc1ccc2ncnc(Nc3ccc(OCc4cccc(F)c4)c(Cl)c3)c2c1	61.6%	27.8%	98.2%	87.7%	78.1%	95%	87.8%	101%	93.4%
c1ccc(CCSc2ncnc3nc[nH]c23)cc1	108%	72.4%	106%	85.2%	103%	75.6%	84.8%	46.2%	97.5%
COc1ccc(C2CC(c3cccc(Nc4ccncc4)c3)=NN2c2cc(Cl)cc(Cl)c2)cc1 (stereo not given)	13.3%	0.631% (active)	-40.6% (active)	44.7%	66.3%	72.4%	78%	62%	97%
COc1ccc(C(=O)c2cc3c(N)c(C(=O)Nc4cccc(OC)c4)sc3nc2C)cc1	16.2%	8.3% (active)	55.6%	15.5%	39%	24.2%	-16.3% (active)	71.3%	13.1%
C[C@]12C[C@H]1CC[C@]1(C)[C@@H]2CC[C@@]23C[C@H](CC[C@H]21)[C@@](O)(CO)C3	104%	66.7%	98.7%	93.1%	103%	113%	93%	100%	-47.9% (active)
CC1=CC2(C)/C=C(C)/C=C\CC(O)/C=C3/C=CC(=C4C(=O)OC2(CC1C)C4=O)OC3 (stereo not given)	-85.4% (active)	2.75% (active)	-96.3% (active)	24.2%	-22.4% (active)	41.4%	-82.1% (active)	-57% (active)	-77.1% (active)
CN1CCN(c2cc(F)c(NC3=C(Cl)C(=O)c4ncccc4C3=O)c(F)c2)CC1	-67.6% (active)	-0.834% (active)	-96.1% (active)	-32% (active)	48.7%	78.8%	-25.1% (active)	-62.2% (active)	-40.5% (active)
CCN1C(=O)/C(=c2\sc3n(c2=O)NC2C(N=3)N(CC)C(=O)N2CC)c2ccccc21 (stereo not given)	17.8%	10.2%	36.7%	19.9%	63.9%	16.4%	-18.6% (active)	82.5%	38%
C[C@]12CCc3nc(Nc4cccc(O)c4)sc3C1=CC[C@@H]1[C@@H]2CC[C@]2(C)/C(=N\NC(N)=S)CC[C@@H]12	8.45% (active)	3.19% (active)	39%	26.2%	37.6%	-34% (active)	-48% (active)	74%	31.1%
CC(C)CCSc1nc(NNC(N)=O)c(C#N)c(-c2ccccc2)n1	117%	99.2%	99.7%	99.6%	101%	96.9%	94.8%	102%	71.7%
O=C1/C(=C/c2ccc(O)cc2)COc2ccc(-c3ccccc3)cc21	59.7%	39.3%	116%	94.6%	69.1%	89.8%	90.7%	92.7%	86.6%
COc1cnccc1-c1nc2ccc3[nH]ncc3c2c2c1CCCC2	62.7%	42.2%	73.8%	68.2%	61.3%	60.5%	35.7%	87.5%	46.3%
